Data reported in PubChem BioAssay (NCI).
About 83,000 compounds went through this panel and 20% of them were active in at least one assay; those are over-represented in the sample as a whole.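 Assay: single dose, 48 h. Readout: percent growth (0 = no net growth; negative = cell death). Active: <10.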 Activity calls are given as the source filed them.

Key:
Assay in all cases: NCI-60 one-dose screen, 48 h (100 = growth as untreated, 0 = no growth, -100 = all killed)
Details in all cases: 10 µM unless noted
DU-145 prostate = tested on: DU-145 prostate
K-562 leukemia = tested on: K-562 leukemia
MALME-3M melanoma = tested on: MALME-3M melanoma
MDA-MB-231 breast = tested on: MDA-MB-231 breast
RXF 393 renal = tested on: RXF 393 renal
SF-268 CNS = tested on: SF-268 CNS
SF-295 CNS = tested on: SF-295 CNS
SF-539 CNS = tested on: SF-539 CNS
UACC-257 melanoma = tested on: UACC-257 melanoma
M14 melanoma = tested on: M14 melanoma
HT29 colon = tested on: HT29 colon
SNB-75 CNS = tested on: SNB-75 CNS
SNB-19 CNS = tested on: SNB-19 CNS
U251 CNS = tested on: U251 CNS
PC-3 prostate = tested on: PC-3 prostate
SK-MEL-5 melanoma = tested on: SK-MEL-5 melanoma
UACC-62 melanoma = tested on: UACC-62 melanoma
LOX IMVI melanoma = tested on: LOX IMVI melanoma
SK-MEL-28 melanoma = tested on: SK-MEL-28 melanoma

Measured: growth

c1nc2ccc(-c3cc4ccc5[nH]ncc5c4c4c3CCCC4)cc2[nH]1
active: M14 melanoma 7.72%
inactive: DU-145 prostate 62.5% | K-562 leukemia 27.8% | MALME-3M melanoma 28.8% | MDA-MB-231 breast 81.6% | RXF 393 renal 62.6% | SF-268 CNS 71.1% | SF-295 CNS 67.9% | SF-539 CNS 48.7% | UACC-257 melanoma 59.1% | HT29 colon 58% | SNB-75 CNS 71.2% | SNB-19 CNS 74.9% | U251 CNS 77.3% | PC-3 prostate 63.1% | SK-MEL-5 melanoma 67.4% | UACC-62 melanoma 31.9% | LOX IMVI melanoma 53.3% | SK-MEL-28 melanoma 41.7%

O=c1c2ccccc2c(=O)c2c1sc1c(=O)c3ccc(O)cc3c(=O)c12
active: DU-145 prostate -98.5% | K-562 leukemia -11.6% | MALME-3M melanoma -96.5% | MDA-MB-231 breast -13.5% | RXF 393 renal -84% | SF-268 CNS -32.1% | SF-295 CNS -94.3% | SF-539 CNS -97.1% | UACC-257 melanoma -95.2% | M14 melanoma -87.5% | HT29 colon -47.4% | SNB-75 CNS -96.4% | SNB-19 CNS -92% | U251 CNS -65.8% | PC-3 prostate -12.7% | SK-MEL-5 melanoma -96.2% | UACC-62 melanoma -73.2% | LOX IMVI melanoma -61% | SK-MEL-28 melanoma -65%

COc1ccc(Oc2nc(Nc3ccc(N4CCOCC4)cc3)ncc2NC(=O)Nc2cc(OC)cc(OC)c2)cc1
active: MALME-3M melanoma 7.76% | MDA-MB-231 breast 1.79% | RXF 393 renal -29.2% | SF-539 CNS -32.5% | HT29 colon -32.8% | SK-MEL-5 melanoma -32.8% | UACC-62 melanoma -8.63% | SK-MEL-28 melanoma 5.33%
inactive: DU-145 prostate 12.8% | K-562 leukemia 19.9% | SF-268 CNS 34.3% | SF-295 CNS 34.4% | UACC-257 melanoma 35.9% | M14 melanoma 21.4% | SNB-75 CNS 53.3% | SNB-19 CNS 28.3% | PC-3 prostate 11.6% | LOX IMVI melanoma 24.1%

CCOC(=O)CC1CSC(Nc2ccccc2)=N1 (stereo unspecified)
inactive: DU-145 prostate 103% | K-562 leukemia 96.4% | MALME-3M melanoma 102% | MDA-MB-231 breast 105% | RXF 393 renal 114% | SF-268 CNS 98.7% | SF-295 CNS 104% | SF-539 CNS 105% | UACC-257 melanoma 97.9% | M14 melanoma 103% | HT29 colon 96.8% | SNB-75 CNS 99.7% | SNB-19 CNS 104% | U251 CNS 99.5% | PC-3 prostate 99.9% | SK-MEL-5 melanoma 103% | UACC-62 melanoma 99.7% | LOX IMVI melanoma 97.3% | SK-MEL-28 melanoma 115%

CCOC(=O)/C=C1\S/C(=N\Nc2cc(=O)[nH]c3ccccc23)N(c2ccccc2)C1=O
inactive: DU-145 prostate 109% | K-562 leukemia 98.2% | MALME-3M melanoma 101% | MDA-MB-231 breast 97.8% | RXF 393 renal 103% | SF-268 CNS 104% | SF-295 CNS 103% | SF-539 CNS 96.9% | UACC-257 melanoma 107% | M14 melanoma 101% | SNB-75 CNS 80.1% | SNB-19 CNS 100% | U251 CNS 94.2% | PC-3 prostate 95.4% | SK-MEL-5 melanoma 104% | UACC-62 melanoma 97% | LOX IMVI melanoma 97.2% | SK-MEL-28 melanoma 110%

Cc1ccc(C2CC(c3nc(-c4ccc(Cl)cc4)oc3C)=NN2C(=O)c2ccncc2)cc1 (stereo unspecified)
inactive: DU-145 prostate 93.1% | K-562 leukemia 84.2% | MALME-3M melanoma 90.9% | MDA-MB-231 breast 71.6% | RXF 393 renal 74.8% | SF-268 CNS 81.6% | SF-295 CNS 87.9% | SF-539 CNS 89.5% | UACC-257 melanoma 97.1% | M14 melanoma 93.8% | HT29 colon 86.9% | SNB-75 CNS 82.1% | SNB-19 CNS 77.2% | U251 CNS 87.7% | PC-3 prostate 73.2% | SK-MEL-5 melanoma 92.4% | UACC-62 melanoma 72.3% | LOX IMVI melanoma 86% | SK-MEL-28 melanoma 92.4%

CCN1CCN(C(=O)[C@]23CC[C@@H](C)[C@H](C)[C@@H]2C2=CC[C@@H]4[C@@]5(C)C/C(=C/c6cccnc6)C(=O)C(C)(C)[C@@H]5CC[C@@]4(C)[C@]2(C)CC3)CC1
inactive: DU-145 prostate 48% | MALME-3M melanoma 12% | MDA-MB-231 breast 34.7% | SF-268 CNS 51% | SF-295 CNS 37.3% | UACC-257 melanoma 26% | M14 melanoma 40.9% | HT29 colon 12.1% | SNB-75 CNS 27.6% | SNB-19 CNS 45.9% | PC-3 prostate 16.7% | UACC-62 melanoma 33.8% | LOX IMVI melanoma 14.9% | SK-MEL-28 melanoma 37.4%
active: K-562 leukemia 6.46% | RXF 393 renal 3.08% | SF-539 CNS 8.77% | SK-MEL-5 melanoma -23.4%

COc1ccc2c(c1)c(-c1nc(-c3c[nH]c4ncccc34)cs1)cn2CCO
inactive: DU-145 prostate 56.5% | K-562 leukemia 43.5% | MALME-3M melanoma 75.9% | MDA-MB-231 breast 51.5% | RXF 393 renal 30.1% | SF-268 CNS 66.6% | SF-295 CNS 57.9% | SF-539 CNS 50% | UACC-257 melanoma 91% | M14 melanoma 59.3% | HT29 colon 54.5% | SNB-75 CNS 31.7% | SNB-19 CNS 82.4% | U251 CNS 53.2% | PC-3 prostate 49% | SK-MEL-5 melanoma 58.4% | UACC-62 melanoma 58.4% | LOX IMVI melanoma 42.8% | SK-MEL-28 melanoma 78.5%

Cc1ccc(CNc2ccc3nc(CCC(C)C)[nH]c3c2)cc1
inactive: DU-145 prostate 101% | K-562 leukemia 79.2% | MALME-3M melanoma 90.9% | MDA-MB-231 breast 86% | RXF 393 renal 96% | SF-268 CNS 91.2% | SF-295 CNS 95.1% | SF-539 CNS 94.4% | UACC-257 melanoma 89.7% | M14 melanoma 96.2% | HT29 colon 92.4% | SNB-75 CNS 86.4% | SNB-19 CNS 89% | U251 CNS 91.8% | PC-3 prostate 77.9% | SK-MEL-5 melanoma 97.8% | UACC-62 melanoma 90.7% | LOX IMVI melanoma 94.5% | SK-MEL-28 melanoma 98%

Cc1cc2c(cc1C)N(C(=O)CCl)CC(=O)N2
active: K-562 leukemia 2.9% | MALME-3M melanoma 9.7% | HT29 colon -60% | LOX IMVI melanoma -9.81%
inactive: DU-145 prostate 78.6% | MDA-MB-231 breast 51.3% | RXF 393 renal 31.2% | SF-268 CNS 60.9% | SF-295 CNS 99.5% | SF-539 CNS 93.2% | UACC-257 melanoma 59.5% | M14 melanoma 55% | SNB-75 CNS 74.4% | SNB-19 CNS 88% | U251 CNS 14.4% | PC-3 prostate 71.2% | SK-MEL-5 melanoma 43.8% | UACC-62 melanoma 70.7% | SK-MEL-28 melanoma 77.1%

C=C(C)[C@@H]1CCC[C@]2(C(=O)N3CCN(C)CC3)CC[C@]3(C)[C@@H](CC[C@@H]4[C@@]5(C)CC/C(=N\NC(=O)c6ccncc6)C(C)(C)[C@@H]5CC[C@]43C)[C@@H]12
inactive: DU-145 prostate 100% | K-562 leukemia 17.6% | MALME-3M melanoma 74.1% | MDA-MB-231 breast 66.8% | RXF 393 renal 99.7% | SF-268 CNS 84.2% | SF-295 CNS 104% | SF-539 CNS 104% | UACC-257 melanoma 103% | M14 melanoma 74.3% | HT29 colon 98.8% | SNB-75 CNS 77.7% | SNB-19 CNS 83.5% | U251 CNS 99.8% | PC-3 prostate 87% | SK-MEL-5 melanoma 92.9% | UACC-62 melanoma 87.4% | LOX IMVI melanoma 89.3% | SK-MEL-28 melanoma 95.5%

COc1ccc(C(=O)Cn2c(C(=O)c3ccc(Cl)cc3)nc3ccccc32)cc1
inactive: DU-145 prostate 98.3% | K-562 leukemia 45.7% | MALME-3M melanoma 70.7% | MDA-MB-231 breast 65.5% | RXF 393 renal 14.2% | SF-268 CNS 66.7% | SF-295 CNS 51.8% | SF-539 CNS 91% | UACC-257 melanoma 70.8% | M14 melanoma 14.8% | HT29 colon 51.2% | SNB-75 CNS 53.8% | SNB-19 CNS 74% | U251 CNS 65.3% | PC-3 prostate 68.9% | SK-MEL-5 melanoma 41.9% | UACC-62 melanoma 54.1% | LOX IMVI melanoma 74.8% | SK-MEL-28 melanoma 71.2%

Cc1nnc(-c2ccc3c(c2)nc(/C=C/c2ccccc2)n3C2CCCCC2)o1
inactive: DU-145 prostate 91.5% | K-562 leukemia 45.9% | MALME-3M melanoma 95% | MDA-MB-231 breast 87.3% | RXF 393 renal 84.6% | SF-268 CNS 86.5% | SF-295 CNS 76.1% | SF-539 CNS 110% | UACC-257 melanoma 77.4% | M14 melanoma 73.7% | HT29 colon 37.3% | SNB-75 CNS 103% | SNB-19 CNS 102% | U251 CNS 79.8% | PC-3 prostate 63.5% | SK-MEL-5 melanoma 70.8% | UACC-62 melanoma 61.8% | LOX IMVI melanoma 44.3% | SK-MEL-28 melanoma 72.4%

O=C(O)COc1ccc(Cl)c(Cl)c1
inactive: DU-145 prostate 126% | K-562 leukemia 109% | MALME-3M melanoma 124% | MDA-MB-231 breast 115% | RXF 393 renal 108% | SF-268 CNS 117% | SF-295 CNS 103% | SF-539 CNS 104% | UACC-257 melanoma 104% | M14 melanoma 112% | HT29 colon 112% | SNB-75 CNS 107% | SNB-19 CNS 117% | U251 CNS 108% | PC-3 prostate 100% | SK-MEL-5 melanoma 105% | UACC-62 melanoma 104% | LOX IMVI melanoma 97.9% | SK-MEL-28 melanoma 116%

CCN1C(=O)N(CC)C2C1NN=c1s/c(=C\c3cnc(C)n3C)c(=O)n12 (stereo unspecified)
inactive: K-562 leukemia 15.5% | MALME-3M melanoma 29.8% | MDA-MB-231 breast 43.8% | SF-268 CNS 51.9% | UACC-257 melanoma 29.7% | SNB-19 CNS 25.6% | PC-3 prostate 17.5% | SK-MEL-5 melanoma 17.9% | UACC-62 melanoma 31.2% | LOX IMVI melanoma 34.5% | SK-MEL-28 melanoma 42.7%
active: DU-145 prostate 5.42% | RXF 393 renal -29.3% | SF-295 CNS 9.05% | SF-539 CNS -20.2% | M14 melanoma 4.96% | HT29 colon 0.594% | SNB-75 CNS -24.7% | U251 CNS 7.74%

Nc1[nH]n2cc(-c3ccc(F)cc3)nc2c1N=Nc1ccc(S(N)(=O)=O)cc1
inactive: DU-145 prostate 70.2% | K-562 leukemia 90.1% | MALME-3M melanoma 58.4% | MDA-MB-231 breast 74.8% | RXF 393 renal 60.4% | SF-268 CNS 76.7% | SF-295 CNS 98.2% | SF-539 CNS 72.5% | UACC-257 melanoma 99.6% | M14 melanoma 64.6% | HT29 colon 83.6% | SNB-75 CNS 56.4% | SNB-19 CNS 86.4% | U251 CNS 76.4% | PC-3 prostate 80.6% | SK-MEL-5 melanoma 76.9% | UACC-62 melanoma 71.4% | LOX IMVI melanoma 64.5% | SK-MEL-28 melanoma 84.8%
